Results taken from the supplement of paper PMC6555819.

Tests used:
Test in all cases: PBM binding z-score (relative to random genomic background probes); higher = stronger binding; sequences stand for … in GC…GCGATTGACAGCGTAGAATGAAGG
[1] = test system: RARb homodimer (NR concentration 270 nM)
How it was run: (§1)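 Regression normalization was applied to scanned fluorescence from custom Agilent 4×180K protein-binding microarrays. Before scanning, arrays were incubated 1 h with ligand-free nuclear receptor dimers, and binding was detected with antibodies against each partner (one per run). Binding z-scores use the random background probes as reference.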

[2] = test system: RARg:RXRa (NR concentration 270 nM, RXRa partner concentration 90 nM)
How it was run: as §1

[3] = test system: RARg homodimer (NR concentration 270 nM)
How it was run: as §1

[4] = test system: RXRa DBDmut IVT, anti-RXR (DBD mutation: RXRa K156A/R161A, NR concentration 90 nM)
How it was run: as §1

[5] = test system: RXRa homodimer (NR concentration 180 nM)
How it was run: as §1

[6] = test system: THRa:RXRa (NR concentration 90 nM, RXRa partner concentration 90 nM)
How it was run: as §1

[7] = test system: THRa homodimer (NR concentration 90 nM)
How it was run: as §1

[8] = test system: VDR homodimer (NR concentration 270 nM)
How it was run: as §1

| Sequence | PBM binding z-score [1] | PBM binding z-score [2] | PBM binding z-score [3] | PBM binding z-score [4] | PBM binding z-score [5] | PBM binding z-score [6] | PBM binding z-score [7] | PBM binding z-score [8] |
| --- | --- | --- | --- | --- | --- | --- | --- | --- |
| TCTAGTTGGTCAAAGGTCTCACACTCGAAATGCG | 1.83 | 1.78 | 1.17 | 1.14 | 1.98 | 0.831 | 0.738 | 0.545 |
| CGAACTAGGTCACCAGGACAGTGTAGAGGTTGGA | 3.53 | 4.35 | 5.47 | 1.65 | 3.25 | 3.47 | 2.14 | 0.343 |
| CAAACTAGGTCAAAGGTCAACGTCGAGCCAACCA | 5.12 | 8.91 | 7.98 | 2.88 | 10.3 | 4.98 | 2.1 | 2.86 |
| CCGAGTAGGATACGAGGGGGCATTCAGTGCGAAT | 1.17 | 1.37 | 0.779 | 0.527 | 0.919 | 1.97 | -0.158 | 2.57 |
| TCTAGTTGGTTACGGAGGTCACACACGACGGGTA | 3.79 | 4.2 | 3.66 | 1.12 | 4.33 | 3.52 | 2.49 | 3.21 |
| CCTACTGGGCCATTCAGAGGTCATTGATCATATG | 3.93 | 4.35 | 2.99 | 1.44 | 3.55 | 3.14 | 1.18 | 3.37 |
| CCGAGTAGGTTACGAGGGGGCCTTCAGTGCGAAT | 0.846 | 2.15 | 1.32 | 0.265 | 0.978 | 2.11 | 0.4 | 0.498 |
